High-throughput results deposited in PubChem BioAssay by National Center for Advancing Translational Sciences (NCATS).
Lamin A splicing: changes lamin A minigene splicing in HeLa cells; HeLa LMNA splicing GFP/RFP minigene ratio, 48 h; Potency, µM (titrated, usually from 46.1 µM), inactives show at the top dose ratio change, negative = inhibition, hits mostly inhibitors; 200,000 tested, 0.01% active; AID 1487; active means well fitted inhibition curve with a large enough effect in the signal ratio, with a control signal flat, not every such curve was filed as active; inconclusive means small, poorly fitted or top-dose-only effect, or effect the other way, or a change in a side signal; the % refers to the signal ratio; further: on the % scale 0 is the no-effect control and ±100 the full control effect
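Read-out is the ratio of GFP to DsRed2 object intensity, acquired by 488 nm laser-scanning cytometry on HeLa lamin A-EGFP minigene reporter cells. Compound incubation 48 hrs at 37 °C in Opti-MEM with 2% FBS; DMSO 0.5% final.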
HTT aggregate: reduces HttQ103-GFP aggregates in PC12 cells | PC12 HttQ103-GFP aggregates, Acumen cytometry, 40 h | Potency, µM (titrated, usually from 46.1 µM), without a hit: top-dose activity change, negative = inhibition, hits mostly inhibitors | 220,000 tested, 1.1% active | AID 1688; further: on the % scale 0 is the no-effect control and ±100 the full control effect; nearly all actives have a fitted effect of over 60% in size
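Steps: seed 1500 PC12 HTTQ103-GFP cells/well; add tebufenozide, 100 nM final; add compound titration; add ATPLite reagent; quantify GFP aggregates by laser scanning cytometry.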
Luc counter: blocks Kinase-Glo luciferase, a counter-screen artifact | Q27757 | Kinase-Glo luciferase, ATP luminescence, 8 min | 200,000 tested, 0.28% active | Potency, µM (highest dose often 38.3 µM), inactives show at the top dose activity change, negative = inhibition, most hits filed as inhibitors | AID 1379; further: on the % scale 0 is the no-effect control and ±100 the full control effect; nearly all actives have a fitted effect of over 60% in size
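Substrate mix (final 50 mM imidazole pH 7.2, 50 mM KCl, 7 mM MgCl2, 10 uM ATP, 0.01% Tween 20, 0.05% BSA) plus pin-tool compound, then Kinase-Glo detection mix; 8 min ambient, luminescence read.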
ALDH1A1 block: blocks purified human ALDH1A1 activity; P00352; 220,000 tested, 7.3% active; Potency, µM (doses to about 75.3 µM), for the others: top-dose activity, negative = inhibition, most hits filed as inhibitors; AID 1030; Purified ALDH1A1, NADH fluorescence, propionaldehyde substrate; active means well fitted inhibition curve with a large enough effect, not every such curve was filed as active; inconclusive means small, poorly fitted or top-dose-only effect, or another doubt; inactive means no such curve, though single readings can be large or run the other way;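 further: plate controls were no enzyme wells and a reference inhibitor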
HPGD inh: inhibitors of human 15-hydroxyprostaglandin dehydrogenase (HPGD); purified HPGD, NADH fluorescence kinetic, PGE2 substrate; Potency, µM, without a hit: at the highest dose activity change, negative = inhibition, most hits filed as inhibitors; 150,000 tested, 4.3% active; AID 894; active means well fitted inhibition curve with a large enough effect, not every such curve was filed as active; inconclusive means small, poorly fitted or top-dose-only effect, or another doubt; inactive means no such curve, though single readings can be large or run the other way; further: on the % scale 0 is the no-effect control and ±100 the full control effect
Target sequence (P15428 whole entry, looked up): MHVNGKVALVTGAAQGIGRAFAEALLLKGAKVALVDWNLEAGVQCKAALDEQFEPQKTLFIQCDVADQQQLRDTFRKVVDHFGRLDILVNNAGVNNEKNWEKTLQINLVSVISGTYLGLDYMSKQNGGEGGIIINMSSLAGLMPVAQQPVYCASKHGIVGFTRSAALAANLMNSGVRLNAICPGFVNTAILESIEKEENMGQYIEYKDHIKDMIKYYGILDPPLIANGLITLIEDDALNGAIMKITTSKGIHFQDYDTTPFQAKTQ
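20 nM HPGD preincubated 15 min at room temperature with compound in 50 mM Tris-HCl pH 8, 0.01% Tween 20. Started with 1 mM NAD+ and 30 uM prostaglandin E2; NADH fluorescence (360/450 nm) read 5 times over 30-s intervals, last minus first.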
HTT cytoprotect: protects HTT-Q103 PC12 cells, measured by ATP; 230,000 tested, 0.14% active; PC12 HTT-Q103 induced, cytoprotection, ATP luminescence, 40 h; AID 1471; Potency, µM (doses to about 56.4 µM), for the others: cytoprotection (ATP increase), actives largely listed as activators; further: % of control where 0% means no effect; nearly all actives have a fitted effect of over 45% in size
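Rat PC12, Q103 Htt exon1-GFP fusion, ecdysone promoter; tebufenozide inducer 100 nM final; compound titration; qHTS, 1500 cells/well; ATPlite luminescent read.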
* = called active by the depositor; ? = inconclusive; · = not tested or not shown; [ ] = remark or other dose. Rows were chosen to be rich in hits. Some 9% of all compounds tested hit in one or more screens of this group. Unless noted, the call rests on the fitted dose curve; in most records, active means well fitted curve in the direction sought with a large enough effect; inconclusive means small, poorly fitted or top-dose-only effect, or another doubt; inactive means no such curve, though single readings can be large; an effect the other way counts as inactive or inconclusive. Potency means the concentration at half of the fitted maximal effect.

SMILES	Lamin A splicing	HTT aggregate	Luc counter	ALDH1A1 block	HPGD inh	HTT cytoprotect
Cn1cnnc1SCC(=O)Nc1ccc2c(c1)CCC2	2.8%	11.2%	-1.5%	-4.4%	-0.6%	-11.4%
Cc1ccc(C2c3[nH]c4ccccc4c3CCN2C(=O)CSCc2ccc(F)cc2)cc1 (configuration not stated)	-11.7%[46 µM]	·	·	·	·	·
CCOC(=O)N1CCC(NC(=O)C2CCN(C(=O)c3cc4oc(C)cc4n3Cc3c(F)cccc3Cl)CC2)CC1	·	11.9%[9.22 µM]	0.6%	20µM*	·	12.1%
COc1cc2c(cc1OC)C(COc1cccc(C(F)(F)F)c1)N(C(=O)c1ccc(S(=O)(=O)N3CCCC3)cc1)CC2 (configuration not stated)	-15.3%[46 µM]	·	·	·	·	·
O=C(O)CN1C(=O)/C(=C/c2ccsc2)SC1=S	-10.9%[46 µM]	13.3%	-0.7%	-11.2%	·	-15.0%
Cc1[nH]n(-c2cccc3ccccc23)c(=O)c1/C=N/NC(=O)c1cccc([N+](=O)[O-])c1	7.8%	10µM*	1.3%	0.3%	-15.8%	7.1%[10 µM]
Cn1c(SCc2nc3ccccc3[nH]2)nnc1-c1ccccn1	-0.1%	3.6%	-2.8%	7.7%	0.8%	-13.3%
Cn1c(=O)c2c(nc(NN=C3CCCCC3)n2C)n(C)c1=O	·	-16.6%	11.2µM*	?	·	-22.8%
Cc1ccc(C2c3[nH]c4ccccc4c3CCN2C(=O)CSc2ccccc2)cc1 (configuration not stated)	-9.6%[46 µM]	·	·	·	·	·
COCCNc1nnc(SCC(=O)Nc2sc3c(c2C(=O)c2ccccc2)CCCC3)s1	?	-10.5%	-1.1%	28.2µM*	-26.4%	20.1%[10 µM]
CCOC(=O)C(C(=O)OCC)c1cc(Br)c2noc3c2c1C(=O)c1ccccc1-3	?	?	-10.6%	10µM*	?	-87.2%
CCC(Sc1nc2ncccc2o1)C(=O)Nc1cccc(C)c1 (configuration not stated)	1.1%[46 µM]	·	·	·	·	·
CN(C)/N=C/C=C1\CCC/C(=C\c2ccc(F)c(F)c2)C1=O	·	19.9%	0.7%	?	·	-30.3%
O=C(Nc1ccccc1N1CCOCC1)c1ccccc1NS(=O)(=O)c1ccc(F)cc1	0.9%	?	-2.0%	0.5%	-2.7%	-15.9%
CCCCc1ccc(NC(=O)C2CCCO2)cc1 (configuration not stated)	-6.7%	9.9%	-2.2%	1.2%	15.8µM*	-7.8%[10 µM]
CCN(c1ccccc1)c1nc2ccsc2c(=O)s1	-1.7%	-16.0%	-0.4%	?	-22.6%	3.5%[10 µM]
COCCn1c(=O)c(C)nc2cnc(Oc3ccccc3)nc21	-1.2%	·	·	?	·	0.1%
CCn1c2ccc(F)cc2c2nnc(NN)nc21	-11.8%	-12.8%	1.2%	7.08µM*	-10.7%	10.0%[10 µM]
COc1ccc(-c2cc(C(=O)N3CCN(Cc4ccccc4)CC3)no2)cc1OC	-11.7%	1.1%	-0.4%	?	-28.8%	-22.2%
COCCNc1nc2nonc2nc1N(C)Cc1cccc2cnccc12	12.8%[46 µM]	-25.1%[9.22 µM]	-4.1%	5.01µM*	·	-32.6%[10 µM]
CN1CCCc2cc(C=O)ccc21	-7.8%	-6.7%	-4.9%	0.199µM*	?	9.4%[1.9 µM]
COc1ccc(CCNC(=O)c2ccc(-c3ccc([N+](=O)[O-])cc3)o2)cc1OC	?	-3.2%	5.8%	10µM*	-8.0%	-5.3%[1.9 µM]
Cc1cccc(OCCOc2ccccc2C=C(C#N)C#N)c1	?	?	-1.4%	7.08µM*	-4.8%	-14.2%[10 µM]
CC1CCCC/C1=N\Nc1ccc(S(N)(=O)=O)cc1[N+](=O)[O-] (configuration not stated)	-5.6%	?	-2.3%	-7.7%	-10.6%	22.6%[10 µM]
N#C/C(=C\c1ccc(-c2ccccc2[N+](=O)[O-])o1)C(N)=O	·	8.2%[9.22 µM]	·	4.2%	·	7.9%[10 µM]
